Results taken from ChEMBL document CHEMBL1201862, “PubChem BioAssay data set” (2004).
In all, about 400,000 compounds went through this assay and about 1,900 (0.47%) were called active. Roughly 14% stayed inconclusive and do not appear here. The rule behind the calls is not given here. The entries come from a sample that favours actives as a whole.

target: Ataxin-2 (Homo sapiens) (UniProt Q99700); experiment: qHTS for Inhibitors of ATXN expression.; assay type: functional
Sequence (Q99700 whole entry): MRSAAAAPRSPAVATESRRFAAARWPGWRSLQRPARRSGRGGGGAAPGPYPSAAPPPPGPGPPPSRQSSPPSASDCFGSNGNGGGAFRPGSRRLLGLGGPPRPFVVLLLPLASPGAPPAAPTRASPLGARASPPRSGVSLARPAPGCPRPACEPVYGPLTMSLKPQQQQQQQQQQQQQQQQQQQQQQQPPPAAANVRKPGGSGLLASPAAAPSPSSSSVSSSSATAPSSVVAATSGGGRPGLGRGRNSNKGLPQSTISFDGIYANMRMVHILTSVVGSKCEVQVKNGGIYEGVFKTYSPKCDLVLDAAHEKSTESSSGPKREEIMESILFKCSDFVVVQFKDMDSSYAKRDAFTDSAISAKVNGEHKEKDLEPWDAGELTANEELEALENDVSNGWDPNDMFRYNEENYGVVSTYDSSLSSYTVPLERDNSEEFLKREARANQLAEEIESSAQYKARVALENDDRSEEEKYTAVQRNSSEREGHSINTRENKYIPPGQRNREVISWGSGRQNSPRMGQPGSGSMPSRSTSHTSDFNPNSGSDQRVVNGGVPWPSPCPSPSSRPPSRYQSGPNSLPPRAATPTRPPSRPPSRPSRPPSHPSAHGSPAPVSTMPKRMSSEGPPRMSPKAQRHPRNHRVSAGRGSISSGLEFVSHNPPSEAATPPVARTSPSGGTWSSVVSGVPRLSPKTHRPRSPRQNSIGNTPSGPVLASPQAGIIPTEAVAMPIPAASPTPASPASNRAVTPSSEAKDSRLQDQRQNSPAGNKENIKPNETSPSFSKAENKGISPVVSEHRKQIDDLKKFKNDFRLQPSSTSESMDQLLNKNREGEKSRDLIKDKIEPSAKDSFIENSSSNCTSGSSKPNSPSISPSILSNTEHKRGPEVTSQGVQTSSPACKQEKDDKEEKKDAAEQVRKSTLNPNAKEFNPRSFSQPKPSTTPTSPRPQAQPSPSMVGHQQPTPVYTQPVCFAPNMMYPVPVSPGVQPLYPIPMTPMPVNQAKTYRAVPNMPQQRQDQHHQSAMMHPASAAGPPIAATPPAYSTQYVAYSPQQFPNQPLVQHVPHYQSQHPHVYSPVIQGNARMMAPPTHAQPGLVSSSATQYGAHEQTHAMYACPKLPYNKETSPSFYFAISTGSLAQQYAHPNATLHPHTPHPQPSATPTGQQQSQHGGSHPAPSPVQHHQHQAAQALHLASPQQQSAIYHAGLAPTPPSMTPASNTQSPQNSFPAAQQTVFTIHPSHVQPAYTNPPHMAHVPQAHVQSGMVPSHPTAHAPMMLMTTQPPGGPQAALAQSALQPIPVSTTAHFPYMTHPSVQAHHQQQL

SMILES	Potency
C/C(NCc1cccnc1)=C1/C(=O)NC(=O)N(c2ccc(Cl)cc2)C1=O	inactive
C=CCn1c(=O)/c(=C\c2ccccn2)s/c1=C(/C#N)C(=O)NCC1CCCO1 (stereo not drawn)	inactive
O=C1NC(=O)C(=Cc2ccc(SC3CCCCC3)o2)C(=O)N1	22.4 µM (active)
CCCCCCCCn1sccc1=O	25.1 µM (active)
CCOc1c(Cl)cc(CNCCc2c[nH]c3ccccc23)cc1OC	20 µM (active)
Cn1c(=O)oc2cc(NC(=O)CCl)ccc21	31.6 µM (active)
CCOC(=O)[C@]12Cc3cc(OC)ccc3[C@H]1N(CCC(=O)OC)C(=O)c1cc(OC)ccc12	28.2 µM (active)
Clc1cccc(N2Cc3cc(-c4ccccc4)ccc3-n3nncc3C2)c1	39.8 µM (active)
CN(Cc1ccc(OC(F)F)cc1)Cc1nc(O)c2cc(Br)cc(Br)c2n1	inactive
CCC(C)NC(=O)c1c(N)n(CCCOC)c2nc3ccccc3nc12 (stereo not drawn)	inactive
CC1(C)OC(c2ccccc2)=C/C(=C/C=C2C(=O)NC(=O)NC2=O)O1	inactive
CC(=O)OC(C)(C)/C=C/C(=O)C(C)(O)C1C(O)CC2(C)C3CC=C4C(CC(O)C(=O)C4(C)C)C3(C)C(=O)CC12C (stereo not drawn)	0.189 µM (active)
COc1cccc(C(c2nnnn2C(C)(C)C)N2CCC3(CC2)C(=O)NCN3c2ccccc2)c1OC (stereo not drawn)	39.8 µM (active)
Nc1c(C(=O)NCCN2CCOCC2)c2nc3ccccc3nc2n1Cc1ccccc1	inactive
CCOC(=O)[C@]12Cc3c(cc(OC)c(OC)c3OC)[C@H]1N(C)C(=O)c1cc(OC)ccc12	11.2 µM (active)
COc1ccc(-n2nnnc2C(c2ccnc3ccccc23)N2CCC3(CC2)C(=O)NCN3c2ccccc2)cc1 (stereo not drawn)	39.8 µM (active)
C=CCNC(=O)c1c(N)n(Cc2ccco2)c2nc3ccccc3nc12	inactive
CC(=O)OC(C)(C)/C=C/C(=O)[C@](C)(O)[C@H]1[C@H](O)C[C@@]2(C)[C@@H]3CC=C4[C@H](C[C@H](O)C(=O)C4(C)C)[C@]3(C)C(=O)C[C@]12C	39.8 µM (active)
CCN1C(=O)C(=CNNC(=O)c2ccncc2)C(=O)N(CC)C1=S	inactive
COP(=O)(OC)c1nc(-c2cccc3ccccc23)oc1N1CCCCC1	inactive
CCn1nc(/C=C/c2ccccc2)nc2c(=O)n(C)c(=O)nc1-2	10.6 µM (active)
O=C(NCC1=C(c2ccc3ccccc3c2)C[C@@H]2CC[C@H]1N2Cc1ccco1)c1ccc([N+](=O)[O-])cc1	31.6 µM (active)

SMILES	Potency
CC[n+]1c(/C=C/C=C/c2ccc(N(C)C)cc2)sc2ccccc21	5.32 µM (active)
O=c1cc(C(F)(F)F)c2cc3c4c(c2o1)CCCN4CCC3	inactive
CN1C(=O)C(=CNCCN2CCOCC2)C(=O)N(C)C1=S	inactive
CC(C)(C)n1nnnc1C(c1cc2ccccc2o1)N1CCC2(CC1)C(=O)NCN2c1ccccc1 (stereo not drawn)	39.8 µM (active)
O=C(Nc1cccc(C(F)(F)F)c1)C1CCCN1S(=O)(=O)c1cccc2nsnc12 (stereo not drawn)	22.4 µM (active)
CCC1(OC(=O)CN)C(=O)OCc2c1cc1n(c2=O)Cc2cc3ccccc3nc2-1 (stereo not drawn)	inactive
O=[N+]([O-])c1ccc(N(CCO)CCO)c2c1no[n+]2[O-]	17.8 µM (active)
Cc1sc2ncnc(N3CCC(C(=O)Nc4ccc(C#N)c(Cl)c4)CC3)c2c1C	39.8 µM (active)
CC[n+]1c(C=CN(C)c2ccccc2)sc2ccc(Cl)cc21	17.8 µM (active)
CCCCn1c(NS(=O)(=O)c2ccccc2)c(C(=O)OCC)c2nc3ccccc3nc21	inactive
Cc1cc(=O)oc2cc(OCC(=O)N3CCN(C(C)c4ccccc4)CC3)c(Cl)cc12 (stereo not drawn)	inactive
COc1cc(/C=C/c2nc3ccccc3c(=O)n2-c2ccccc2O)ccc1O	inactive
COP(=O)(OC)c1nc(-c2ccc([N+](=O)[O-])cc2)oc1N1CCCCC1	inactive
CCCCn1c(NC(=O)c2ccco2)c(C(=O)OCC)c2nc3ccccc3nc21	inactive
O=C(Cn1c(NCCCl)nc2ccccc21)c1ccc(Br)cc1	inactive
CC[C@@]1(O)C(=O)OCc2c1cc1n(c2=O)Cc2cc3ccccc3nc2-1	0.01 µM (active)
O=C(c1cccn2c(=O)c3cc(Cl)ccc3nc12)N1CCC2(CC1)OCCO2	inactive
Cc1cc(N(CCCl)CCCl)ccc1C=Cc1ccncn1	inactive
COc1ccc(Nc2nc(N)nc(CSc3nc4ccccc4s3)n2)cc1	39.8 µM (active)
CCn1cc(C(=O)NCCc2ccc(OC)c(OC)c2)c(=O)c2cc(S(=O)(=O)N(C)C3CCCCC3)ccc21	25.1 µM (active)
CCC1(C)OC(c2ccccc2)=C/C(=C/C=C2C(=O)NC(=O)NC2=O)O1 (stereo not drawn)	inactive
COC1CCC(OC2CC(C3(C)CCC4(CC(O)C(C)C(C(C)/C=C(\C)C(=O)C(C)CC(C)C(=O)O)O4)O3)OC3(OC(C4OC(O)(CO)C(C)CC4C)CC3C)C2C)OC1C (stereo not drawn)	0.562 µM (active)

SMILES	Potency
CCCCCc1nc2c(c(=O)c3ccccc3n2C)c(=O)n1C1CCCCCC1	31.6 µM (active)
CC(C)(C)n1nnnc1C(c1cccc2ccccc12)N1CCC2(CC1)C(=O)NCN2c1ccccc1 (stereo not drawn)	39.8 µM (active)
COc1ccc(C(=O)C2CCCN(Cc3cnc(C)s3)C2)c(OC)c1 (stereo not drawn)	inactive
Ic1ccccc1CNC1C2CCN(CC2)C1C(c1ccccc1)c1ccccc1 (stereo not drawn)	15.8 µM (active)
Nc1c(C(=O)NCC2CCCO2)c2nc3ccccc3nc2n1Cc1ccco1 (stereo not drawn)	inactive
O=C1NCN(c2ccccc2)C12CCN(C(c1ccccc1OC(F)(F)F)c1nnnn1Cc1ccccc1)CC2 (stereo not drawn)	39.8 µM (active)
CCN(CC)c1ccc(N/C=C2\C(=O)NC(=O)N(Cc3ccco3)C2=O)cc1	inactive
N=C(N)N/N=C/c1cn(-c2ccccc2)nc1-c1cccs1	11.2 µM (active)
Cc1ccc(CN2CCCC(C(=O)c3cccc(C(F)(F)F)c3)C2)o1 (stereo not drawn)	inactive
CC1=NCCc2c1[nH]c1cc(O)ccc21	inactive
O=c1c2ccccc2nc(/C=C/c2ccc(O)cc2)n1-c1ccc(O)cc1	inactive
CCOP(=O)(OCC)c1nc(-c2ccc(F)cc2)oc1NCc1ccccc1	inactive
CCCCn1c(NC(=O)c2ccc(Br)o2)c(C(=O)OCC)c2nc3ccccc3nc21	inactive
Cc1cc(=O)oc2cc3c(cc12)CCCN3	inactive
C[C@@]12CC[C@H](O)C[C@@H]1CC[C@H]1[C@H]2CC[C@@]2(C)[C@@H](C3=CC(=O)OC3)CC[C@]12O	0.708 µM (active)
Oc1nc2ccccc2n1C1CCN(C(c2cccs2)c2nnnn2Cc2ccccc2)CC1 (stereo not drawn)	22.4 µM (active)
CCOC(=O)c1c(C)n(Cc2ccccc2)c2ccc(OCC(O)CNC(C)(C)C)cc12 (stereo not drawn)	25.1 µM (active)
COc1cccc(C(=O)NCc2nc(-c3cccc(NC(=O)c4ccoc4C)c3)oc2C)c1OC	28.2 µM (active)
CN(C)c1c([N+](=O)[O-])cc(N2C(=O)C=CC2=O)cc1[N+](=O)[O-]	25.1 µM (active)
O=C1NC(=O)N(CCc2ccccc2)C(=O)/C1=C\NN1CCOCC1	inactive
COc1ccc(Br)cc1CNCCc1ccc2c(c1)OCO2	inactive
O=C1NCN(c2ccccc2)C12CCN(C(c1cccs1)c1nnnn1Cc1ccccc1)CC2 (stereo not drawn)	39.8 µM (active)

SMILES	Potency
CCCN1CCc2cccc3c2[C@H]1Cc1ccc(O)c(O)c1-3	35.5 µM (active)
COCCCn1c(N)c(C(=O)NCc2ccco2)c2nc3ccccc3nc21	inactive
C=C1C(=O)OC2CC3(C)OC3CCC(C)=CC(OC(C)=O)C12 (stereo not drawn)	33.6 µM (active)
O=[N+]([O-])c1ccc(N2CCOCC2)c2cccnc12	inactive
C=CC[C@@H](CC/C=C/C=C/CC/C=C\[C@@H]1CSC([C@@H]2C[C@@H]2C)=N1)OC	17.8 µM (active)
CC[C@@H](O)C[C@H]1CCC[C@@]2(C[C@@H]3OC(=O)/C=C/[C@@](C)(O)[C@@H](O)[C@H](C)[C@@H](O)[C@H](OC4CCC(N(C)C)C(C)O4)[C@@H](O)[C@](C)(O)CCCCC/C=C/[C@@H]4CC(C)(C)O[C@@]4(O)C[C@H](O2)[C@H]3C)O1 (stereo partly drawn)	2.99 µM (active)
N#CC1=C(N)Oc2c(c(=O)oc3ccccc23)C1c1ccc([N+](=O)[O-])o1 (stereo not drawn)	inactive
C[C@@]12CC[C@H](O)C[C@@H]1CC[C@H]1[C@@H]2C[C@@H](O)[C@]2(C)[C@@H](C3=CC(=O)OC3)CC[C@]12O	3.16 µM (active)
CCC1C(=O)OCC1Cc1cncn1C (stereo not drawn)	inactive
O=C1CN=C(c2ccccc2)c2cc(Cl)ccc2N1Cc1ccc(Cl)cc1	28.2 µM (active)
Cc1ccc(N2C(=O)/C(=C/NCc3ccccn3)C(=O)NC2=S)cc1	inactive
COc1ccccc1N1CCN(C(=O)c2cc3c(-c4ccccc4F)nn(C)c3s2)CC1	35.5 µM (active)
CCC(C)NC(=O)c1c(N)n(CC2CCCO2)c2nc3ccccc3nc12 (stereo not drawn)	inactive
Clc1ccc2sc(C3CCNCC3)nc2c1	inactive
Cc1cccc(-c2noc(-c3ccc4c(c3)OCO4)n2)c1	inactive
CCC1(O)C(=O)OCc2c1cc1n(c2=O)Cc2cc3cc(O)ccc3nc2-1 (stereo not drawn)	inactive
COc1ccc(OCC(=O)N2CCN(C/C=C/c3ccccc3)CC2)cc1	inactive
Cc1ccccc1CN1Cc2cnnn2-c2ccccc2C1C#N (stereo not drawn)	17.8 µM (active)
COCCCn1c(N)c(C(=O)NCCC(C)C)c2nc3ccccc3nc21	inactive
C#CCN1C(=O)S/C(=C\c2ccc(N3CCOCC3)cc2C)C1=O	inactive
CCOC(=O)[C@]12Cc3ccccc3[C@H]1N(C)C(=O)c1cc(OC)ccc12	31.6 µM (active)
CC(C)(C)C(=O)c1cn(Cc2ccccc2)c2ccccc12	inactive
